GLS inhibitor: qHTS for Inhibitors of Glutaminase (GLS); AID 624170, 2012; 410,000 tested, 0.21% active; Potency, µM (highest dose often 45.5 µM), most hits filed as inhibitors; Glutaminase kidney isoform, mitochondrial (Homo sapiens), O94925; GLS enzymatic activity, qHTS titration
Target sequence (O94925 whole entry, looked up, canonical isoform): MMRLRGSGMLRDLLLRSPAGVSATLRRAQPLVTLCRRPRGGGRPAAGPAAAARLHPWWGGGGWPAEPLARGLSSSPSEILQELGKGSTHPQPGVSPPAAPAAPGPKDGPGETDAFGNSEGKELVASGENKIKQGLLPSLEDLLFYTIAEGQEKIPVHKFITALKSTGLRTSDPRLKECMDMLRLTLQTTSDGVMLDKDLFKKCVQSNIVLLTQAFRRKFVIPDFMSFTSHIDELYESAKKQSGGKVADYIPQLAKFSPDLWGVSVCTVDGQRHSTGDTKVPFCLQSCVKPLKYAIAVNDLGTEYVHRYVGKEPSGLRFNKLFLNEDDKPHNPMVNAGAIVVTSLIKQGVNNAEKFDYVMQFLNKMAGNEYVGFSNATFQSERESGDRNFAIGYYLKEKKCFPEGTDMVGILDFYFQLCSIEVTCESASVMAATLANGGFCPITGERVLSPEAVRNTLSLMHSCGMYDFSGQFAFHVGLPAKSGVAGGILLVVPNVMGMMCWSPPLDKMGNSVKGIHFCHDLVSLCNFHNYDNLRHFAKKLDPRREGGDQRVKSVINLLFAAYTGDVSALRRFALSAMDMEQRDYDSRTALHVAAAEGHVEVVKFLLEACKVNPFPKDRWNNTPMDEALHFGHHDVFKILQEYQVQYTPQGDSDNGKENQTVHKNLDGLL
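Glutamate formation by hKGA was monitored fluorometrically using coupled glutamate oxidase, HRP and Amplex Red. Substrate was added as 1 mM L-glutamine solution; incubation was 30 min at RT after an initial read.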
PLK1 PBD block: qHTS for Inhibitors of PLK1-PDB (polo-like kinase 1 - polo-box domain): Primary Screen | Plk1 PBD binding of FITC phosphopeptide, fluorescence polarization | Potency, µM, most hits filed as inhibitors | 360,000 tested, 2.8% active; also: series mostly up to about 57 µM; nearly all actives have a fitted effect of over 65% in size
VDR inh: Inhibitors of the vitamin D receptor (VDR): qHTS | Vitamin D3 receptor (Homo sapiens), P11473 | VDR-SRC2-3 peptide fluorescence polarization, 2 h | Potency, µM, most hits filed as inhibitors | 400,000 tested, 0.93% active
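VDR–SRC2-3 interaction, FP format. Cmpds 23 nl via pintool, brief spin, 2 h ambient incubation.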
PKM2 act: qHTS Assay for Activators of Human Muscle isoform 2 Pyruvate Kinase | Pyruvate kinase PKM (Homo sapiens), P14618 | purified PKM2, Kinase-Glo ATP luminescence, activation; response scale: 0% is enzyme alone, no compound | Potency, µM (top dose mostly 57.5 µM), most hits filed as activators | 260,000 tested, 0.34% active | AID 1631, 2009; also: nearly all actives have a fitted effect of over 55% in size
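ATP formation by purified human PK-M2, quantified via coupled luciferase luminescence after 1 h at room temperature with 0.1 mM ADP and 0.5 mM PEP final.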
KAT2A inh: qHTS Assay for Inhibitors of GCN5L2; Histone acetyltransferase KAT2A (Homo sapiens), Q92830; GCN5L2 HAT assay, ThioGlo1 CoA-SH fluorescence; Potency, µM (doses to about 58.9 µM), usual class: inhibitors; 390,000 tested, 0.21% active
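Free CoA generated was detected with ThioGlo1 (50uM) fluorescence at Ex340nm/Em540nm, read immediately and after 20 min at room temperature. Enzyme, 20 nM in HEPES pH 7.5 buffer, saw compounds 15 min before adding 75uM H3(1-25) peptide and 70uM acetyl-CoA.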
Mito fusion act: qHTS Assay for Small Molecule Inhibitors of Mitochondrial Division or Activators of Mitochondrial Fusion. Potency, µM (top dose mostly 46.1 µM), hits mostly activators. 320,000 tested, 0.23% active. S. cerevisiae fusion-defective mutant growth rescue, CellTiterGlo 48 h; also: nearly all actives have a fitted effect of over 45% in size
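Luminescent cell viability in 1536-well qHTS format served as the measure of rescued growth in ts fusion-mutant S. cerevisiae cultured on non-fermentable YPEG for 48 hours at 37C.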
Numbers stand for hits; ! = not active in a repeat; [ ] = remark or other dose. Sampled rows, rich in hits. Any-hit rate of the full collection: about 3.4%. Calls follow the shape of the dose curve; as a rule, active = well fitted curve in the direction sought with a large enough effect; inconclusive = small, poorly fitted or top-dose-only effect, or another doubt; inactive = no such curve, though single readings can be large; an effect the other way counts as inactive or inconclusive.

Cc1ccc(S(=O)(=O)n2c3ccc(Cl)cc3c3nc(C)sc32)cc1 was read as GLS inhibitor inactive, PLK1 PBD block 27µM, VDR inh inactive, PKM2 act inactive, KAT2A inh inactive and Mito fusion act inactive.
Cc1ccc(N2C(=O)C3CCCN3C2=S)c(C)c1 (stereo not drawn) was read as GLS inhibitor inactive, PLK1 PBD block inconclusive, VDR inh inactive, KAT2A inh inactive and Mito fusion act inactive.
Cc1nn(Cc2ccccc2)c2c1C(c1ccc(Cl)cc1)C(C#N)=C(N)O2 (stereo not drawn) was read as GLS inhibitor inactive, PLK1 PBD block 26.7µM, VDR inh inconclusive, PKM2 act inactive, KAT2A inh inactive and Mito fusion act inactive.
`CSCC[C@H](NS(=O)(=O)c1ccc(C(C)=O)cc1)c1nnc2ccccn12` gave GLS inhibitor inactive, PLK1 PBD block inactive, VDR inh inactive, KAT2A inh inactive and Mito fusion act inactive.
`C=CCC(C)(NCc1ccccc1)c1ccccc1` (stereo not drawn) gave GLS inhibitor inactive, PLK1 PBD block 21µM, VDR inh inconclusive, PKM2 act inactive, KAT2A inh inactive and Mito fusion act inactive.
For O=C1C[C@H](c2ccccc2Cl)N1S(=O)(=O)c1ccccc1[N+](=O)[O-] the results were VDR inh inactive.
CCOC(=O)c1sc(NC(=O)c2nc3nc(C)cc(C(F)F)n3n2)c(C(=O)OC(C)C)c1C was read as GLS inhibitor inactive, VDR inh inactive and KAT2A inh inactive.
CCCCCCOc1ccc(C(CC(=O)O)C(N)=O)cc1 (stereo not drawn) was read as GLS inhibitor inactive, PLK1 PBD block inactive, VDR inh inactive, PKM2 act inactive, KAT2A inh inactive and Mito fusion act inactive.
Cc1cccc(N2C(=O)C3CCCN3C2=S)c1 (stereo not drawn) was read as GLS inhibitor inactive, PLK1 PBD block 13.4µM, VDR inh inactive, KAT2A inh inactive and Mito fusion act inactive.
For CCOC(=O)CSc1nc(N)nc(C)c1Cl the results were GLS inhibitor inactive, PLK1 PBD block 30µM, VDR inh inconclusive, PKM2 act inactive, KAT2A inh inactive and Mito fusion act inactive.
COc1ccccc1NC(=O)c1ccccc1S(=O)(=O)c1ccccc1[N+](=O)[O-] was read as GLS inhibitor inactive, PLK1 PBD block 6µM, VDR inh inactive, PKM2 act inactive, KAT2A inh inactive and Mito fusion act inactive.
Screening O=C(/C=C/c1cccc(O)c1)c1cccnc1 returned GLS inhibitor inactive, PLK1 PBD block inconclusive, VDR inh 56.2µM, PKM2 act inactive, KAT2A inh inactive and Mito fusion act inactive.
For CCOC(=O)C1CCCN(C(=O)CSc2ccc(NC(C)=O)cc2)C1 (stereo not drawn) the results were GLS inhibitor inactive, PLK1 PBD block 21µM, VDR inh inactive, PKM2 act inactive, KAT2A inh inactive and Mito fusion act inactive.
`Cc1cc(C(=O)OCC(=O)NC2CCCCC2C)c2ccccc2n1` (stereo not drawn) gave GLS inhibitor inactive, PLK1 PBD block inactive, VDR inh inactive and KAT2A inh inactive.
`CC(Oc1ccccc1)C(=O)N1CCN(c2ncccn2)CC1` (stereo not drawn) gave GLS inhibitor inactive, PLK1 PBD block inactive, VDR inh inactive, KAT2A inh inactive and Mito fusion act inactive.
Screening Cc1c(C)c2ccc(OCC(=O)N[C@@H](Cc3ccccc3)C(=O)O)cc2oc1=O returned GLS inhibitor 16µM, PLK1 PBD block inactive, VDR inh inactive, PKM2 act inactive, KAT2A inh inactive and Mito fusion act inactive.
For CC(Cl)C(=O)NNC(=O)CNS(=O)(=O)c1ccccc1 (stereo not drawn) the results were GLS inhibitor inactive, PLK1 PBD block 27µM, VDR inh inactive, PKM2 act inactive, KAT2A inh inactive and Mito fusion act inactive.
Screening CN(C)c1ccc(/C=C(\C#N)C(=O)c2ccccc2)cc1 returned GLS inhibitor inactive, PLK1 PBD block inactive, VDR inh inactive, PKM2 act inactive, KAT2A inh inactive and Mito fusion act inactive.
For c1coc(-c2nnc3sc(C4CCCCC4)nn23)c1 the results were GLS inhibitor inactive, PLK1 PBD block 10.6µM, VDR inh inactive, PKM2 act inactive, KAT2A inh inactive and Mito fusion act inactive.
CCc1cc(C(=O)Nc2sc(C)c(CC)c2C#N)no1 was read as GLS inhibitor inactive, VDR inh 79.4µM and KAT2A inh inactive.
CO/N=C(/C(=O)N[C@H]1C(=O)N2C(C(=O)O)=C(COC(C)=O)CSC12)c1csc(N)n1 (stereo partly drawn) was read as VDR inh inconclusive and KAT2A inh inactive.
CC(C)CSC1=NSC2=NC(=O)/C(=C\c3coc4ccccc4c3=O)C(=N)N12 was read as GLS inhibitor inactive, PLK1 PBD block 16.8µM, VDR inh 79.4µM, PKM2 act inactive, KAT2A inh inconclusive and Mito fusion act inactive.
Screening COc1cccc(CN(C(=O)COc2ccccc2[N+](=O)[O-])C2CCS(=O)(=O)C2)c1 (stereo not drawn) returned GLS inhibitor inactive, PLK1 PBD block 23.8µM, VDR inh inactive, PKM2 act inactive, KAT2A inh inactive and Mito fusion act inactive.
Screening COc1cccc(C(=O)/C=C/c2ccc(SC)cc2)c1 returned GLS inhibitor inactive, PLK1 PBD block inactive, VDR inh inconclusive, PKM2 act inactive, KAT2A inh inactive and Mito fusion act inactive.
`Fc1cccc(CNc2ncnc3ccc(-c4cccnc4)cc23)c1` gave KAT2A inh inactive and Mito fusion act inactive.
Screening CC(C)(C)c1ccc(C(=O)NC2CCS(=O)(=O)C2)cc1 (stereo not drawn) returned GLS inhibitor inactive, PLK1 PBD block inactive, VDR inh inactive, KAT2A inh inactive and Mito fusion act inactive.
Screening Cc1ccc(NC2SC(=O)N(Cc3cccc(C(=O)O)c3)C2=O)c(C)c1 (stereo not drawn) returned GLS inhibitor inactive, PLK1 PBD block inconclusive, VDR inh inactive, PKM2 act inactive, KAT2A inh inactive and Mito fusion act inactive.
For COC(=O)C1=C(C)N(Cc2ccc(OC)c(OC)c2)C(=O)C1 the results were GLS inhibitor inactive, PLK1 PBD block 21µM, VDR inh inactive, PKM2 act inactive, KAT2A inh inactive and Mito fusion act inactive.
Screening COc1cccc(NC(=O)NCc2ccccc2F)c1 returned GLS inhibitor inactive, PLK1 PBD block 12µM, VDR inh inconclusive, PKM2 act inconclusive, KAT2A inh inactive and Mito fusion act inactive.
For COC(=O)C1=CO[C@@H](C)[C@@H]2CN3CCc4c([nH]c5ccccc45)[C@@H]3C[C@H]12 the results were VDR inh inactive and KAT2A inh inactive.
